A selection: hits, their analogues and other compounds. The true share with any hit is near 3.9%.
CASP6 VEID inh – inhibitors of human caspase-6; P55212; purified caspase-6, Z-VEID-R110 cleavage fluorescence; inhibition, % at 12.5 µM; actives 0.53% (n = 350,000); AID 686996;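 active means mean inhibition across replicates at least about 35%, with every replicate also reaching that limit, limit read from the data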
N-glyco inh – N-linked glycosylation inhibition; D54 ERlucT glycosylation luciferase reporter, 24 h; percent of 100 nM tunicamycin response; reporter increase, % at 12.5 µM; AID 588692; actives 0.23% (n = 360,000);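 active means mean luciferase reporter signal, scaled so untreated is 0 and the glycosylation-blocking control 100, at or above a set limit in every replicate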;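 further: luciferase carries N-glycosylation sites so blocking glycosylation raises the light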
CDK5 p35 inh – blocks human CDK5/p35 kinase activity | inhibition, % at 10 µM | actives 0.01% (n = 330,000) | AID 488839 | Recombinant CDK5/p35, ADP-Glo luminescence, 60 min | Q00535+Q15078;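 active means highest replicate inhibition of at least 50% and at least 75% of replicates reaching 50%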
Target sequence (Q00535 whole entry, looked up): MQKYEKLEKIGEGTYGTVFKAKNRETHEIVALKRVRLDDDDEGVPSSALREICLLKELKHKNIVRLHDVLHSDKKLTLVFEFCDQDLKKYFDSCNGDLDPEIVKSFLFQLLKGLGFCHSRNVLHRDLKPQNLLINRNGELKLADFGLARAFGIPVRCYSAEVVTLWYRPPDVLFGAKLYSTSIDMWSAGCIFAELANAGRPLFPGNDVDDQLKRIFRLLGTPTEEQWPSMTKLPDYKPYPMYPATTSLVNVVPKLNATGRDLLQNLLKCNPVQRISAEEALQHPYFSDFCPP
Target sequence (Q15078 whole entry, looked up): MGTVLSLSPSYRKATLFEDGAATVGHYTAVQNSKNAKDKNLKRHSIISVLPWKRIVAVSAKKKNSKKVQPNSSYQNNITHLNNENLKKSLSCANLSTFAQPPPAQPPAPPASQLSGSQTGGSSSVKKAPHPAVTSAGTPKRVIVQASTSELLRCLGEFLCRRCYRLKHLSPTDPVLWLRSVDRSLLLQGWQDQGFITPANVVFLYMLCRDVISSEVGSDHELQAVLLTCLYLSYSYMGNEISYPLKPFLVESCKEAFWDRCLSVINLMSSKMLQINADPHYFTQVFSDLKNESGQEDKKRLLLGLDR
NSD2 inh – inhibitors of human histone methyltransferase NSD2; O96028; NSD2 peptide methylation, AlphaScreen, 120 min; inhibition, % at 12.5 µM; actives 0.54% (n = 310,000); AID 743445; in the data active means inhibition above about 50%
ALR inh – human ALR oxidase inhibition via reduced H2O2; P55789; purified ALR, DTT oxidation, H2O2 HRP-luminol luminescence; inhibition, % (no concentration beside the values); AID 485317; actives 3.8% (n = 290,000);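 active means mean replicate inhibition above about 79%, with every replicate also reaching it, limit read from the data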
SUMO Mot1 rescue – SUMOylation pathway inhibition by Mot1-301 growth rescue | S. cerevisiae Mot1-301 growth rescue, ATP luminescence, 38.5C; percent above DMSO median, 100 means doubled | growth rescue, % at 18.8 µM | actives 1% (n = 320,000) | AID 2716;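 active means every valid replicate shows activation above 250% relative to neutral control wells; inactive means the rest, any valid replicate at or below 250%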
Large screens that a line does not name were inactive.

C[C@H]1CN([C@@H](C)CO)S(=O)(=O)c2ccc(C#CCN(C)C)cc2O[C@@H]1CN(C)Cc1cccnc1	none (no result: N-glyco inh, CDK5 p35 inh, NSD2 inh, ALR inh, SUMO Mot1 rescue)
C[C@@H]1CN([C@H](C)CO)C(=O)c2cccc(N(C)C)c2O[C@@H]1CN(C)Cc1ccc2c(c1)OCO2	none (no result: N-glyco inh, CDK5 p35 inh, NSD2 inh, ALR inh, SUMO Mot1 rescue)
COc1ccccc1/C=C1/C(=O)ON=C1C	ALR inh 98
C[C@@H]1CCCCO[C@@H](CN(C)S(=O)(=O)c2cccs2)[C@H](C)CN([C@@H](C)CO)C(=O)c2cc(NS(=O)(=O)c3cn(C)cn3)ccc2O1	none (no result: N-glyco inh, CDK5 p35 inh, NSD2 inh, ALR inh, SUMO Mot1 rescue)
Cn1c(/C(C#N)=C/c2ccc(O)cc2)nc2ccccc21	ALR inh 99 (no result: NSD2 inh)
N#Cc1c2n(c3c(=O)n(Cc4ccc(Cl)cc4)cnc13)CCCCC2	none (no result: CASP6 VEID inh, ALR inh)
O=C(C[C@H]1CC[C@H](NC(=O)c2cnccn2)[C@@H](CO)O1)NCc1ccccc1F	none (no result: N-glyco inh, CDK5 p35 inh, NSD2 inh, ALR inh, SUMO Mot1 rescue)
COCCn1c(SCC(=O)Nc2cc(C)cc(C)c2)nnc1C(C)C	ALR inh 100 (no result: CASP6 VEID inh)
C[C@H]1CN([C@@H](C)CO)C(=O)c2cccc(NC(=O)Nc3ccc4c(c3)OCO4)c2O[C@@H]1CN(C)C(=O)NC1CCCCC1	none (no result: N-glyco inh, CDK5 p35 inh, NSD2 inh, ALR inh, SUMO Mot1 rescue)
O=C(CNC(=O)c1ccco1)Nc1ccc(N2CCCCCC2)cc1	ALR inh 98.1
COCC(=O)Nc1ccc2c(c1)C(=O)N(C)C[C@@H](OC)[C@@H](C)CN(C(=O)c1ccncc1)[C@@H](C)CO2	none (no result: N-glyco inh, CDK5 p35 inh, NSD2 inh, ALR inh, SUMO Mot1 rescue)
S=C(NCCc1c[nH]c2ccccc12)NC1CCCC1	none
COc1ccccc1CNC(=O)C[C@H]1C[C@@H]2c3cc(NS(C)(=O)=O)ccc3O[C@@H]2[C@H](CO)O1	none (no result: N-glyco inh, CDK5 p35 inh, NSD2 inh, ALR inh, SUMO Mot1 rescue)
COc1ccc(-c2ccc(-c3noc(-c4ccccc4)n3)c(OC)n2)cc1	none
COc1ccc(/C=N/NC(=O)c2ccc(COc3ccccc3Cl)o2)c(OC)c1C	N-glyco inh 43 (no result: CASP6 VEID inh)
O=c1[nH]c2ccc(F)cc2[nH]c1=O	CASP6 VEID inh 42
COc1ccc(NC(=O)N(C)C[C@H]2Oc3ncc(C#CCN(C)C)cc3C(=O)N([C@@H](C)CO)C[C@@H]2C)cc1	none (no result: N-glyco inh, CDK5 p35 inh, NSD2 inh, ALR inh, SUMO Mot1 rescue)
COC(=O)/C(=C/c1ccco1)NC(=O)c1ccccc1	none (no result: ALR inh)
O=C(COc1ccc(C(=O)c2ccccc2)cc1)NCc1ccc(F)cc1	N-glyco inh 28.7 (no result: CASP6 VEID inh, ALR inh)
CN1CCc2nc3sc(C(=O)C45CC6CC(CC(C6)C4)C5)c(N)c3cc2C1	none (no result: CASP6 VEID inh)
COc1cccc(-c2ccc3c(c2)O[C@H](CN(C)Cc2cncnc2)[C@H](C)CN([C@H](C)CO)S3(=O)=O)c1	none (no result: N-glyco inh, CDK5 p35 inh, NSD2 inh, ALR inh, SUMO Mot1 rescue)
Cc1ccc(CN2CC(=O)N3[C@@H](CO)[C@H](c4ccc(-c5ccccc5F)cc4)[C@@H]3C2)cc1	none (no result: N-glyco inh, CDK5 p35 inh, NSD2 inh, ALR inh, SUMO Mot1 rescue)
Cn1nc(C(F)(F)F)c(/C=N/OCc2c(Cl)cccc2Cl)c1Cl	none (no result: CASP6 VEID inh)
COc1cc(C=O)ccc1Oc1nc(Nc2ccc(F)cc2F)nc(N2CCOCC2)n1	SUMO Mot1 rescue 334
CN(C(=O)COC(=O)c1ccccc1Nc1ccccc1)C1CCS(=O)(=O)C1 (centres undefined)	ALR inh 98.6 (no result: CASP6 VEID inh, NSD2 inh, SUMO Mot1 rescue)
COCCN1Cc2cccc(C(=O)Nc3ccc(-c4nc5ccccc5[nH]4)cc3)c2C1=O	SUMO Mot1 rescue 689.2 (no result: CASP6 VEID inh)
CC(C)Cc1nnc(NC(=O)c2cc(S(=O)(=O)N(C)C)ccc2N2CCCC2)s1	none
O=C(COC(=O)c1ccccc1C(=O)c1ccccc1)NCc1ccc(F)cc1	SUMO Mot1 rescue 336.8
CC(=O)Nc1cccc(NC(=O)CSc2ncc(C(=O)Nc3ccc(F)cc3)c(=O)n2C)c1	ALR inh 99
CC(=O)N1CCc2cc(Br)cc(S(=O)(=O)N3CCC(C(=O)O)CC3)c21	CASP6 VEID inh 39
Cn1c(/N=C/c2c(O)ccc3ccccc23)nc2ccccc21	ALR inh 91.3 (no result: CASP6 VEID inh)
C[C@@H]1CCCCO[C@@H](CN(C)C(=O)Nc2ccc(F)cc2)[C@@H](C)CN([C@H](C)CO)C(=O)c2cc(NC(=O)CCC(F)(F)F)ccc2O1	none (no result: N-glyco inh, CDK5 p35 inh, NSD2 inh, ALR inh, SUMO Mot1 rescue)
CC(C)(C)n1cnc2cc(NCc3ccc(Br)cc3)ccc21	none
Cc1csc(SCC(=O)Nc2sccc2C(N)=O)n1	ALR inh 95
C=CC(=O)N1C/C(=C/c2ccc(F)cc2)C(=O)/C(=C\c2ccc(F)cc2)C1	CASP6 VEID inh 78 (no result: ALR inh, SUMO Mot1 rescue)
CSCc1ccc(C(=O)N2CCCC(Nc3ccc(F)cc3)C2)o1 (centres undefined)	ALR inh 98
C[C@@H]1CN([C@@H](C)CO)C(=O)c2cc(NC(=O)CCC(F)(F)F)ccc2O[C@@H](C)CCCCO[C@H]1CN(C)Cc1ccc2c(c1)OCO2	none (no result: N-glyco inh, CDK5 p35 inh, NSD2 inh, ALR inh, SUMO Mot1 rescue)
COc1ccc(Nc2nc(C(=O)NCCCN3CCOCC3)cs2)cc1	ALR inh 83 (no result: CASP6 VEID inh)
O=C(NCCCN1CCOCC1)c1cc(-c2ccccc2)on1	N-glyco inh 30
CCCCNC(=O)CSc1nc(O)cc(=O)n1C1CCCC1	none (no result: ALR inh)
CCOC(=O)N1CCC(NC(=O)CS(=O)Cc2nc(-c3ccc(OC)c(OC)c3)oc2C)CC1 (centres undefined)	ALR inh 100 (no result: CASP6 VEID inh)
CC(NC(=O)/C(C#N)=C/c1ccc(N2CCOCC2)cc1)c1ccccc1 (centres undefined)	none
CCN(CC)c1ccc(C=C2C(=O)OC(C)(C(C)(C)C)OC2=O)cc1 (centres undefined)	none
C[C@H]1CN([C@@H](C)CO)S(=O)(=O)c2ccc(Br)cc2O[C@@H]1CN(C)C(=O)c1cnccn1	none (no result: N-glyco inh, CDK5 p35 inh, NSD2 inh, ALR inh, SUMO Mot1 rescue)
CCCNC(=O)[C@H]1[C@H](CO)[C@H]2Cn3c(ccc(-c4ccc(OC)cc4)c3=O)[C@@H]1N2CC	none (no result: N-glyco inh, CDK5 p35 inh, NSD2 inh, ALR inh, SUMO Mot1 rescue)
CCN(CC)CCn1c2c(c(SCC(=O)Nc3ccc4c(c3)OCCO4)nc1=O)CCCC2	none (no result: NSD2 inh)
CC(=O)Nc1ccc(S(=O)(=O)Nc2nc3ccccc3nc2Nc2ccccc2)cc1	none (no result: NSD2 inh, ALR inh)
O=C1CNC(=S)N1CCc1ccc(O)c(O)c1	ALR inh 99.7 (no result: CDK5 p35 inh)
O=C(C[C@@H]1CC[C@@H]2[C@H](COC[C@H](O)CN2C(=O)c2ccccc2)O1)Nc1nccs1	none (no result: N-glyco inh, CDK5 p35 inh, NSD2 inh, ALR inh, SUMO Mot1 rescue)
COCC(=O)N(C)C[C@@H]1Oc2ncc(C#Cc3ccc(OC)cc3)cc2C(=O)N([C@H](C)CO)C[C@@H]1C	none (no result: N-glyco inh, CDK5 p35 inh, NSD2 inh, ALR inh, SUMO Mot1 rescue)
O=C(O)c1ccccc1C(=O)NNc1ccc(F)cc1	SUMO Mot1 rescue 266.5 (no result: CASP6 VEID inh)
CC(=O)N1CCOc2ccc(S(=O)(=O)NCCc3ccc(S(N)(=O)=O)cc3)cc21	none
Cc1ccc(S(=O)(=O)NCCc2nnc3ccc(SCC(=O)Nc4nc(C)cs4)nn23)cc1	ALR inh 98.4 (no result: SUMO Mot1 rescue)
COc1ccccc1Nc1nc(C2(C)CCC(=O)O2)cs1 (centres undefined)	ALR inh 95.9 (no result: CASP6 VEID inh)
CC1CN(C(=O)COC(=O)c2ccc(Cl)nc2)CC(C)O1 (centres undefined)	ALR inh 91.4 (no result: NSD2 inh)
COc1ccc(NCC(O)Cn2cnc3c2c(=O)n(C)c(=O)n3C)cc1 (centres undefined)	ALR inh 98
O=C(N/N=C/c1ccco1)c1cc(-c2ccncc2)nc2ccccc12	N-glyco inh 28 (no result: ALR inh, SUMO Mot1 rescue)
C[C@@H]1CN([C@@H](C)CO)C(=O)c2cc(-c3ccccc3)cnc2O[C@H]1CN(C)Cc1ccc(C(=O)O)cc1	none (no result: N-glyco inh, CDK5 p35 inh, NSD2 inh, ALR inh, SUMO Mot1 rescue)
